Laboratory results from the supplement of paper PMC8728848.
About 410 targets per protein were measured; listed, in parts, are those with the strongest signals and a random draw of the rest.

Key:
Experiment in all cases: glycan array binding signal (z-score within array); higher = stronger binding
Conditions in all cases: glycan notation: IUPAC condensed, linker removed
[1] = biological target: Fuc(a1-2)Gal(b1-3)[Fuc(a1-4)]GlcNAc
Method in brief: (§1)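 Glycan array binding is given as a within-array Z-score, which can be read as non-binding when negative. The arrays, 3228 of them, came from the Consortium for Functional Glycomics database and were retained only where the protein sequence was available. Z-scores were averaged across arrays of the same protein sequence at different concentrations or buffers and across linkers.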

Fuc(a1-2)Gal(b1-4)Glc = biological target: Fuc(a1-2)Gal(b1-4)Glc
Method in brief: as §1

[2] = biological target: Fuc(a1-2)Gal6S(b1-4)GlcNAc
Method in brief: as §1

[3] = biological target: Fuc(a1-2)[Gal(a1-3)]Gal(b1-4)GlcNAc
Method in brief: as §1

[4] = biological target: Fuc(a1-2)[Gal(a1-3)]Gal(b1-4)GlcNAc(b1-2)Man(a1-3)[Fuc(a1-2)[Gal(a1-3)]Gal(b1-4)GlcNAc(b1-2)Man(a1-6)]Man(b1-4)GlcNAc(b1-4)GlcNAc
Method in brief: as §1

[5] = biological target: Fuc(a1-2)[Gal(a1-3)]Gal(b1-4)GlcNAc(b1-3)GalNAc
Method in brief: as §1

[6] = biological target: Fuc(a1-2)[Gal(a1-3)]Gal(b1-4)[Fuc(a1-3)]Glc
Method in brief: as §1

[7] = biological target: Fuc(a1-2)[GalNAc(a1-4)]Gal(b1-4)GlcNAc
Method in brief: as §1

[8] = biological target: Fuc(a1-3)[Gal(b1-4)]Glc6S
Method in brief: as §1

[9] = biological target: Gal(a1-3)Fuc(a1-2)Gal(b1-4)GlcNAc(b1-3)[Gal(a1-3)Fuc(a1-2)Gal(b1-4)GlcNAc(b1-6)]GalNAc
Method in brief: as §1

Gal(a1-3)Gal(b1-4)GlcNAc = biological target: Gal(a1-3)Gal(b1-4)GlcNAc
Method in brief: as §1

[10] = biological target: Gal(a1-4)Gal(b1-3)GlcNAc(b1-2)Man(a1-3)[Gal(a1-4)Gal(b1-3)GlcNAc(b1-2)Man(a1-6)]Man(b1-4)GlcNAc(b1-4)GlcNAc
Method in brief: as §1

Gal(a1-4)GlcNAc = biological target: Gal(a1-4)GlcNAc
Method in brief: as §1

[11] = biological target: Gal(b1-3)Gal(b1-4)GlcNAc(b1-2)Man(a1-3)[Gal(b1-3)Gal(b1-4)GlcNAc(b1-2)Man(a1-6)]Man(b1-4)GlcNAc(b1-4)GlcNAc
Method in brief: as §1

Gal(b1-3)GlcNAc = biological target: Gal(b1-3)GlcNAc
Method in brief: as §1

[12] = biological target: Gal(b1-3)GlcNAc(b1-2)Man(a1-3)[Gal(b1-3)GlcNAc(b1-2)Man(a1-6)]Man(b1-4)GlcNAc(b1-4)[Fuc(a1-6)]GlcNAc
Method in brief: as §1

[13] = biological target: Gal(b1-3)GlcNAc(b1-3)Gal(b1-4)GlcNAc
Method in brief: as §1

[14] = biological target: Gal(b1-3)[Fuc(a1-4)]GlcNAc(b1-2)Man(a1-3)[Gal(b1-3)[Fuc(a1-4)]GlcNAc(b1-2)Man(a1-6)]Man(b1-4)GlcNAc(b1-4)[Fuc(a1-6)]GlcNAc
Method in brief: as §1

[15] = biological target: Gal(b1-4)GlcNAc(b1-3)Gal(b1-4)Glc
Method in brief: as §1

[16] = biological target: Gal(b1-4)GlcNAc(b1-3)GalNAc
Method in brief: as §1

[17] = biological target: GalNAc(a1-3)Fuc(a1-2)Gal(b1-4)GlcNAc(b1-3)[GalNAc(a1-3)Fuc(a1-2)Gal(b1-4)GlcNAc(b1-6)]GalNAc
Method in brief: as §1

GalNAc(b1-4)Gal(b1-4)Glc = biological target: GalNAc(b1-4)Gal(b1-4)Glc
Method in brief: as §1

GlcA(b1-3)Gal = biological target: GlcA(b1-3)Gal
Method in brief: as §1

GlcNAc(b1-3)Gal(b1-4)Glc = biological target: GlcNAc(b1-3)Gal(b1-4)Glc
Method in brief: as §1

Kdn(a2-3)Gal(b1-4)Glc = biological target: Kdn(a2-3)Gal(b1-4)Glc
Method in brief: as §1

Kdn(a2-6)Gal(b1-4)GlcNAc = biological target: Kdn(a2-6)Gal(b1-4)GlcNAc
Method in brief: as §1

[18] = biological target: Neu5Ac(a2-3)Gal(b1-4)GlcNAc(b1-3)Gal(b1-4)[Fuc(a1-3)]GlcNAc
Method in brief: as §1

[19] = biological target: Neu5Ac(a2-3)[GalNAc(b1-4)]Gal(b1-4)GlcNAc(b1-3)GalNAc
Method in brief: as §1

Neu5Ac(a2-6)GalNAc = biological target: Neu5Ac(a2-6)GalNAc
Method in brief: as §1

[20] = biological target: Neu5Ac9Ac(a2-3)Gal(b1-4)GlcNAc
Method in brief: as §1

B1: SCA (Schizophyllum commune) (protein)
chain: MGIDQGVYLITNAGSGTAATLKDGYVKGWERIKGKEQLNQLWFVKSVKTSASDPGYAAFNLATNKVLDLEKGLADRGTPILGWDYHEGDNQHWVIKKQADGKYYKIQSVKTQTFVDLNNGGKDNGTKIQGWVGSWDETNSHQRWVFNQFSATGSRIKSILDTHPKIHGKVIVEWPDRIYFTPDQYIFEAIWAKTGLADIKPRDPLFQSEAYEKVFKGWVVSRAQEIIKVDGFDILVGSLSLVEKSTQKIKVLDVSVRTSDDKSPDLSQIVFFDPESGRTLVDIPEGYEVNSVII
- glycan array binding signal (z-score) [1]: -0.163
- glycan array binding signal (z-score) (Fuc(a1-2)Gal(b1-4)Glc): -0.153
- glycan array binding signal (z-score) [2]: -0.161
- glycan array binding signal (z-score) [3]: 5.61
- glycan array binding signal (z-score) [4]: 7.08
- glycan array binding signal (z-score) [5]: 2.52
- glycan array binding signal (z-score) [6]: -0.163
- glycan array binding signal (z-score) [7]: 0.703
- glycan array binding signal (z-score) [8]: -0.16
- glycan array binding signal (z-score) [9]: 6.72
- glycan array binding signal (z-score) (Gal(a1-3)Gal(b1-4)GlcNAc): 8.25
- glycan array binding signal (z-score) [10]: 3.68
- glycan array binding signal (z-score) (Gal(a1-4)GlcNAc): -0.135
- glycan array binding signal (z-score) [11]: 11.4
- glycan array binding signal (z-score) (Gal(b1-3)GlcNAc): -0.162
- glycan array binding signal (z-score) [12]: -0.159
- glycan array binding signal (z-score) [13]: -0.158
- glycan array binding signal (z-score) [14]: -0.054
- glycan array binding signal (z-score) [15]: -0.16
- glycan array binding signal (z-score) [16]: -0.159
- glycan array binding signal (z-score) [17]: 0.835
- glycan array binding signal (z-score) (GalNAc(b1-4)Gal(b1-4)Glc): -0.162
- glycan array binding signal (z-score) (GlcA(b1-3)Gal): 8.44
- glycan array binding signal (z-score) (GlcNAc(b1-3)Gal(b1-4)Glc): -0.158
- glycan array binding signal (z-score) (Kdn(a2-3)Gal(b1-4)Glc): -0.152
- glycan array binding signal (z-score) (Kdn(a2-6)Gal(b1-4)GlcNAc): -0.162
- glycan array binding signal (z-score) [18]: -0.164
- glycan array binding signal (z-score) [19]: -0.161
- glycan array binding signal (z-score) (Neu5Ac(a2-6)GalNAc): -0.162
- glycan array binding signal (z-score) [20]: -0.16
